Results filed as inconclusive are left out. A number with no mark means an inactive call. The call rests on the fitted dose curve.

Experimental findings from PubChem BioAssay (Tox21) are described below.
On the % scale 0 is the no-effect control and ±100 the full control effect.

Sequence of Beta-2 adrenergic receptor (Homo sapiens) (P07550 whole entry, looked up): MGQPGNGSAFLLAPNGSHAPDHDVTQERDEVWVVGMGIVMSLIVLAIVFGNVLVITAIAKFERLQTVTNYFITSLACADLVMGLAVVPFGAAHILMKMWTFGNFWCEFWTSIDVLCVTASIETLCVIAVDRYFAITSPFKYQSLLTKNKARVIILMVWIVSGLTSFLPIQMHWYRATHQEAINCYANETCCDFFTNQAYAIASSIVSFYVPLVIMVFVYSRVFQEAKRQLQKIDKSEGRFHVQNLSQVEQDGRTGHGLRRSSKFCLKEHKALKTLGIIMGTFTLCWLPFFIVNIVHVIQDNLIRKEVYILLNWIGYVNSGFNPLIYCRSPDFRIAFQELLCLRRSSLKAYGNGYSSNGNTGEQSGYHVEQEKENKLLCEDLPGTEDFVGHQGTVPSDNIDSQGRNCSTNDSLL

The assay addresses Beta-2 adrenergic receptor (Homo sapiens) (UniProt P07550). Kind of assay: Adrenergic beta2 receptor (ADRB2) small molecule antagonists, cell-based qHTS assay (AID 1963592). Further: nearly all actives have a fitted effect of over 50% in size. The following applies: CHO-ADRB2 cells, isoproterenol-stimulated cAMP HTRF ratio, 0.5 h; series mostly up to 92.4 µM; activity change, negative = inhibition: at the top concentration. The source says:
U.S. Tox21 Program National Center for Advancing Translational Sciences [NCATS] Division of Preclinical Innovation [DPI] U.S. Environmental Protection Agency [EPA] National Institutes of Environmental Health Sciences [NIEHS] National Toxicology Program [NTP] U.S. Food and Drug Administration [FDA] Tox21 Assay Overview: Beta adrenergic receptors (Beta-ARs) belong to the G-protein coupled receptor (GPCR) superfamily, includes three subtypes - beta1, beta2, and beta3. Beta1-AR is the predominant receptor subtype expressed in the heart, and beta2-AR is expressed in the kidney, lung, blood vessel and in the heart, and beta3 is found in the adipocytes. Beta1 and 2 ARs couple to Gs protein and elevate cyclic adenosine mono phosphate (cAMP), which activates protein kinase A and leads to the downstream signaling responsible for the physiological actions. Beta-AR agonists or antagonists are the most prescribed therapeutic agents for heart failure and asthma, and these were one of the first target receptors for the rational drug design. Tox21 10K compound library was screened using the cAMP-Gs dynamic assay (Cisbio Bioassays, Shelton, CT) to identify agonists/antagonists of the Gs-coupled human adrenergic, beta2 receptor (ADRB2) in the CHO-ADRB2 cell line (Codex BioSolutions, Inc. Gaithersburg, MD), which stably over-expresses ADRB2. The principle of cAMP-Gs dynamic assay is based on HTRF technology, which facilitates the fluorescence resonance energy transfer (FRET) between donor Europium cryptate and acceptor d2-labeled cAMP. The cAMP generated within cells competes with the red acceptor, d2-labled cAMP, for binding to the monoclonal anti-cAMP-cryptate (Europium donor). An increase in intracellular cAMP leads to the disruption of FRET signal, and the signal is inversely proportional to the cAMP concentration. Propranolol HCl (Sigma-Aldrich, St. Louis, MO) was used as a positive control in the screening.
Tox21 Assay Protocol Summary: CHO-ADRB2 cells were dispensed at 1,000/well in 4uL assay medium into white/solid 1536-well plates (Greiner Bio-One North America Inc., Monroe, NC) using a Multidrop Combi dispenser (ThermoFisher Scientific, Waltham, MA). The assay plates were incubated at 37C and 5% CO2 for an overnight (18-20hr). Then positive control and test compounds dissolved in DMSO were transferred to the assay plates at 23nL using a Pintool station (Wako, San Diego, CA). Following the compound and positive control transfer, 1uL agonist-stimulation mix containing 1nM Isoproterenol HCl, 100uM IBMX and 25uM Ro-20-1724 was added to each well of the assay plates using BioRAPTR Flying Reagent Dispenser (FRD, Beckman Coulter, Brea, CA). The assay plates were incubated at room temperature for 0.5hr. Then 2.5ul each d2-labled cAMP and anti-cAMP-cryptate solutions were added separately to each well of the assay plates using an FRD and the assay plates were incubated at room temperature for 1hr. The fluorescence signal was measured at two different wavelengths (665nm and 615nm) using an Envision plate reader (Perkin Elmer, Shelton, CT). Data were expressed as the ratio of 665 nm/615 nm.
For the compound `O=C1c2ccccc2C(=O)C1c1ccc(Br)cc1`, the “activity change, negative = inhibition” value is 2.49% [at 42.5 µM]. Turning to `Cc1c(C(=O)NCCO)[n+](=O)c2ccccc2n1[O-]`, the “activity change, negative = inhibition” value was -7.95% [at 42.5 µM]. Take `OCCNCc1ccccc1`: the “activity change, negative = inhibition” value is 3.65%.

With `CCCCOCCOC(=O)COc1cc(Cl)c(Cl)cc1Cl`, the “activity change, negative = inhibition” value was -0.429%. Regarding `CCC1NC(=O)c2cc(S(N)(=O)=O)c(Cl)cc2N1` (stereo not given), the “activity change, negative = inhibition” value was -13.5% [at 42.5 µM]. Consider `CCOC(=O)c1c(N)sc2c1CCN(Cc1ccccc1)C2`, for which the “activity change, negative = inhibition” value was -1.76% [at 42.5 µM]. The value for `CCCCCCCCCCCSCC(=O)O` was 4.27%; that for `COc1cccc(-c2ccc(/C=C\CN3CCCCCC3)cc2Cl)c1` was -24.9%; that for `Cc1c(C(C)C)c(=O)n(-c2ccccc2)n1C` was 0.337% [at 42.5 µM].

For `COCCc1ccccn1`, the “activity change, negative = inhibition” value is 6.24% [at 42.5 µM].

For `COc1ccc(CN2CCN(C(c3ccc(F)cc3)c3ccc(F)cc3)CC2)c(OC)c1OC`, the “activity change, negative = inhibition” value is 9.8% [at 42.5 µM].

`CN(C)CCN1CCOCC1`: the “activity change, negative = inhibition” value is 1.23%. `O=Cc1ccc(F)c(Br)c1`: the “activity change, negative = inhibition” value was 5.23%. As for `CCc1ccc(CC)cc1`, the “activity change, negative = inhibition” value is 2.46%. Take `CCN(CC)CCc1nc(-c2ccccc2)no1`: the “activity change, negative = inhibition” value is -6.1% [at 42.5 µM]. As to `O=c1[nH]cnc2nc[nH]c12`, the “activity change, negative = inhibition” value was 4.4% [at 42.5 µM].

As for `C(=C/c1ccccc1)/c1ccccc1`, the “activity change, negative = inhibition” value is 2.67%. For `CC(CN1CC(=O)NC(=O)C1)N1CC(=O)NC(=O)C1` (stereo not given), the “activity change, negative = inhibition” value was -23.3%. Take `COCC(=O)Nc1c(I)c(C(=O)NCC(O)CO)c(I)c(C(=O)N(C)CC(O)CO)c1I` (stereo not given): the “activity change, negative = inhibition” value was 0.443% [at 42.5 µM]. As for `CC/C(=C\C(=N/O)C(N)=O)C(C)[N+](=O)[O-]` (stereo not given), the figure is -17.3%; as for `CCCCCCCCCC(=O)OCC`, -6.8%. As for `CC(CCl)OC(C)CCl` (stereo not given), the “activity change, negative = inhibition” value is -1.26%. Consider `CCCCCO`, for which the “activity change, negative = inhibition” value was 0.884%. On to `COc1cc(NS(=O)(=O)c2ccc(N)cc2)ncn1`, for which the “activity change, negative = inhibition” value is -8.41% [at 42.5 µM]. As for `C[Si]1(C)O[Si](C)(C)O[Si](C)(C)O1`, the figure is 0.98%; as for `CCn1cc(C(=O)O)c(=O)c2cc(F)c(N3CCNC(C)C3)c(F)c21` (stereo not given), 3.34% [at 42.5 µM]. With `Clc1ccc2c(c1)CCc1cccnc1C2=C1CCNCC1`, the “activity change, negative = inhibition” value is -16% [at 42.5 µM]. For the compound `CCOc1nc(F)cc2nc(S(=O)(=O)Nc3c(Cl)cccc3C(=O)OC)nn12`, the “activity change, negative = inhibition” value was -4.84%. As for `CCCCC1CCCCC(=O)O1` (stereo not given), the figure is 1.04%. As for `CC1CC(C)C(=O)C1=O` (stereo not given), the “activity change, negative = inhibition” value is -4.65%. Turning to `CCOC(=O)C(=O)CCCCCCl`, the “activity change, negative = inhibition” value was 9.33% [at 42.5 µM].

For the compound `COc1ccc(-n2nc(CCC(=O)N(C)O)cc2-c2ccc(Cl)cc2)cc1`, the “activity change, negative = inhibition” value was -6.46% [at 42.5 µM]. In the case of `O=c1c2ccccc2nnn1CCl`, the “activity change, negative = inhibition” value was -8.5%. With `COCCO`, the “activity change, negative = inhibition” value was 3.98%. As to `CCN(CC)CCOC(=O)C(Cc1cccc2ccccc12)CC1CCCO1` (stereo not given), the “activity change, negative = inhibition” value is -27% [at 42.5 µM]. For `CCCCCCCCCOC(=O)c1ccc(O)cc1`, the “activity change, negative = inhibition” value is 7.05%.

`CCCCOC(=O)C(C)O` (stereo not given): the “activity change, negative = inhibition” value was 0.146%. As for `O=S(=O)(c1ccccc1)c1ccc(Cl)cc1`, the figure is -13.8%; as for `CCCCS`, -7.57%; as for `Nc1c2c(nc3c1CCC3)CCCC2`, -10.2% [at 42.5 µM].
